In PubChem BioAssay (Tox21) one finds Potency, viability change, negative = cytotoxic and activity change, negative = cytotoxicity data, which are given here for 40 molecules.

Inconclusive results are not listed. Where a call stands in place of a potency, no number is given. A number with no mark means an inactive call. Calls of active or inactive are those of the source. Calls come from the whole dose curve; as a rule, active = well fitted cell-killing curve with a large enough effect in the repeat runs; inconclusive = weak or mixed curves, or effect the other way; inactive = flat fitted curve, though single readings scatter.

The nature of the first test: cAMP Responsive Elements (CRE) small molecule antagonists, cell-based qHTS assay: qHTS cell viability counter screen (AID 2060913). Note: nearly all actives have a fitted effect of over 40% in size. As to conditions: CRE-bla HEK293T viability, CellTiter-Glo luminescence, 5 h; series mostly up to 92.4 µM. Put shortly:
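Steps: cells plated and held 18 hrs at 37 C/5% CO2; compounds and NKH477 (0.25 uM final) added; 3 hrs incubation; reporter substrate read; CellTiter-Glo added to measure cytotoxicity by luminescence.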
Regarding `O=C(O)C(=O)O`, the Potency result was “inactive”.
As to `O=C(O)c1cccc(Oc2ccccc2)c1`, the Potency result was “inactive”.
For the molecule `OCCNCCO`, the Potency entry was “inactive”.
Take `COc1ccc(C#N)cc1`: the Potency result was “inactive”.
In the case of `CCCCC(CC)COP(=O)(O)OCC(CC)CCCC` (stereo not given), the Potency entry was “inactive”.
As to `CCOC(=O)N1CCC(=C2c3ccc(Cl)cc3CCc3cccnc32)CC1`, the Potency result is “inactive”.
Turning to `Cc1c(N)cccc1[N+](=O)[O-]`, the Potency entry was “inactive”.
Same read-out and setting: next, `CC(=O)c1ccc(C)cc1`: “inactive”.
Same read-out and setting: the entry for `Cc1ccc2n[nH]nc2c1` is “inactive”; for `C=CC(=C)CCCC(C)(C)OC(C)=O` it is “inactive”; for `CC(=N\O)/C(C)=N/O` it is “inactive”.
Turning to `C/C=C(\C)C#N`, the Potency result was “inactive”.
Still for that read-out and setting: next, `CCCC(=O)OCC`: “inactive”; `CC1(C)C(=O)N(Br)C(=O)N1Br`: “inactive”; `CCCCCCCOC(C)=O`: “inactive”.
For `CC(=O)c1nccs1`, the Potency entry was “inactive”.
Consider `CCC(C)c1cc(C(C)(C)C)c(O)c(C(C)(C)C)c1` (stereo not given), for which the Potency result was “inactive”.
In the case of `O=C1C(c2[nH]c3ccccc3c2O)=Nc2ccccc21`, the Potency entry was “inactive”.
Consider `NC(=O)c1ccccc1`, for which the Potency result was “inactive”.
For the molecule `CC(C)(C)c1cccc(C(C)(C)C)c1O`, the Potency result was “inactive”.
Consider `N#CCc1ccc(Cl)cc1Cl`, for which the Potency result was “inactive”.
Regarding `CCCCCC/C(C=O)=C\c1ccccc1`, the Potency entry is “inactive”.
Take `CC(C)(C)C(=O)CC(=O)C(C)(C)C`: the Potency entry is “inactive”.
The same measure, in the same setting: next, `NC(=O)C1(N2CCCCC2)CCN(CCCC(=O)c2ccc(F)cc2)CC1`: “inactive”; `Cc1cccc2ccccc12`: “inactive”; `O[C@@H](CNC[C@H](O)[C@H]1CCc2cc(F)ccc2O1)[C@@H]1CCc2cc(F)ccc2O1`: “inactive”.
In the case of `CCN(CC)CCOCCOC(=O)C1(c2ccccc2)CCCC1`, the Potency entry was “inactive”.
Consider `CC1CN(c2cc3c(cc2F)c(=O)c(C(=O)O)cn3-c2ccc(F)cc2F)CCN1` (stereo not given), for which the viability change, negative = cytotoxic was 0.301% [at 8.39 µM].
For `O=C(c1ccc(O)cc1)c1ccc(O)c(O)c1O`, the Potency result is “inactive”.
On the same count and under the same terms, next, `CCCCCCCC/C=C/CCCCCCCC1=NCCN1CCO`: “inactive”; `COc1ccc2c(c1OC)C(=O)O[C@@H]2[C@H]1c2c(cc3c(c2OC)OCO3)CCN1C`: “inactive”.
As to `O=[N+]([O-])c1cc[n+]([O-])cc1`, the Potency result was “inactive”.
On to `CC(C)(C)c1ccccc1`, for which the Potency result was “inactive”.
In the case of `O=C(/C=C/c1ccccc1)OCCCc1ccccc1`, the Potency entry was “inactive”.
Still for that read-out and setting: next, `CCCCCCCCCC(=O)O`: “inactive”.
For `C=CC(C)(CCC=C(C)C)OC=O` (stereo not given), the Potency result is “inactive”.
Regarding `OCCN(CCO)c1ccccc1`, the Potency result is “inactive”.
Still for that read-out and setting: next, `CC[C@@H]1C[C@H](N(Cc2cc(C(F)(F)F)cc(C(F)(F)F)c2)C(C)=O)c2cc(C(F)(F)F)ccc2N1C(=O)OC(C)C`: “inactive”; `CCOc1ccc2c(c1)C(C)CC(C)(C)N2` (stereo not given): “inactive”; `C=CC(C)(O)CCC=C(C)C` (stereo not given): “inactive”.

The nature of a further test: cAMP Responsive Elements (CRE) small molecule agonists, cell-based qHTS assay: qHTS cell viability counter screen (AID 2060914).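 Note: viability read after 3 h of compound exposure; nearly all actives have a fitted effect of over 50% in size.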 To be noted: CRE-bla HEK293T viability, CellTiter-Glo luminescence, 5 h; series mostly up to 92.4 µM. Put shortly: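 CRE-bla HEK 293T cells, plated 18 h at 37 °C, were exposed to compounds for 3 h at 37 °C/5% CO2. Viability was then measured in the same wells by CellTiter-Glo luminescence after 30 min at room temperature.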
(qHTS replaces the single test concentration by a dilution series.)
Consider `O=C(O)C(=O)O`, for which the Potency entry is “inactive”.
Take `O=C(O)c1cccc(Oc2ccccc2)c1`: the Potency entry was “inactive”.
Same read-out and setting: next, `OCCNCCO`: “inactive”; `COc1ccc(C#N)cc1`: “inactive”.
The same measure, in the same setting: next, `CCCCC(CC)COP(=O)(O)OCC(CC)CCCC` (stereo not given): “inactive”.
Take `CCOC(=O)N1CCC(=C2c3ccc(Cl)cc3CCc3cccnc32)CC1`: the Potency entry was “inactive”.
`Cc1c(N)cccc1[N+](=O)[O-]`: the Potency entry was “inactive”.
In the case of `CC(=O)c1ccc(C)cc1`, the Potency entry was “inactive”.
The same measure, in the same setting: next, `Cc1ccc2n[nH]nc2c1`: “inactive”; `C=CC(=C)CCCC(C)(C)OC(C)=O`: “inactive”; `CC(=N\O)/C(C)=N/O`: “inactive”.
`C/C=C(\C)C#N`: the Potency result is “inactive”.
Take `CCCC(=O)OCC`: the Potency entry is “inactive”.
Regarding `CC1(C)C(=O)N(Br)C(=O)N1Br`, the Potency entry is “inactive”.
Consider `CCCCCCCOC(C)=O`, for which the Potency entry is “inactive”.
As to `CC(=O)c1nccs1`, the Potency entry is “inactive”.
As for `CCC(C)c1cc(C(C)(C)C)c(O)c(C(C)(C)C)c1` (stereo not given), the Potency entry was “inactive”.
For the molecule `O=C1C(c2[nH]c3ccccc3c2O)=Nc2ccccc21`, the Potency entry was “inactive”.
Still for that read-out and setting: the entry for `NC(=O)c1ccccc1` is “inactive”; for `CC(C)(C)c1cccc(C(C)(C)C)c1O` it is “inactive”.
On to `N#CCc1ccc(Cl)cc1Cl`, for which the Potency result was “inactive”.
On to `CCCCCC/C(C=O)=C\c1ccccc1`, for which the Potency result was “inactive”.
Turning to `CC(C)(C)C(=O)CC(=O)C(C)(C)C`, the Potency entry is “inactive”.
Still for that read-out and setting: the entry for `NC(=O)C1(N2CCCCC2)CCN(CCCC(=O)c2ccc(F)cc2)CC1` is “inactive”; for `Cc1cccc2ccccc12` it is “inactive”; for `O[C@@H](CNC[C@H](O)[C@H]1CCc2cc(F)ccc2O1)[C@@H]1CCc2cc(F)ccc2O1` it is “inactive”.
The same measure, in the same setting: next, `CCN(CC)CCOCCOC(=O)C1(c2ccccc2)CCCC1`: “inactive”.
Turning to `CC1CN(c2cc3c(cc2F)c(=O)c(C(=O)O)cn3-c2ccc(F)cc2F)CCN1` (stereo not given), the activity change, negative = cytotoxicity is -0.163% [at 8.39 µM].
Regarding `O=C(c1ccc(O)cc1)c1ccc(O)c(O)c1O`, the Potency result is “inactive”.
Regarding `CCCCCCCC/C=C/CCCCCCCC1=NCCN1CCO`, the Potency entry was “inactive”.
Consider `COc1ccc2c(c1OC)C(=O)O[C@@H]2[C@H]1c2c(cc3c(c2OC)OCO3)CCN1C`, for which the Potency result was “inactive”.
The same measure, in the same setting: the entry for `O=[N+]([O-])c1cc[n+]([O-])cc1` is “inactive”.
For the molecule `CC(C)(C)c1ccccc1`, the Potency result was “inactive”.
`O=C(/C=C/c1ccccc1)OCCCc1ccccc1`: the Potency result was “inactive”.
On to `CCCCCCCCCC(=O)O`, for which the Potency result was “inactive”.
Take `C=CC(C)(CCC=C(C)C)OC=O` (stereo not given): the Potency result was “inactive”.
The same measure, in the same setting: next, `OCCN(CCO)c1ccccc1`: “inactive”; `CC[C@@H]1C[C@H](N(Cc2cc(C(F)(F)F)cc(C(F)(F)F)c2)C(C)=O)c2cc(C(F)(F)F)ccc2N1C(=O)OC(C)C`: “inactive”.
Turning to `CCOc1ccc2c(c1)C(C)CC(C)(C)N2` (stereo not given), the Potency result is “inactive”.
`C=CC(C)(O)CCC=C(C)C` (stereo not given): the Potency entry is “inactive”.
